Unmarked numbers belong to inactive results. Inconclusive results are not listed. Calls of active or inactive are those of the source. Unless noted, calls follow the shape of the dose curve; as a rule, active = well fitted curve in the direction sought with a large enough effect; inconclusive = small, poorly fitted or top-dose-only effect, or another doubt; inactive = no such curve, though single readings can be large; an effect the other way counts as inactive or inconclusive.

The source of these data is PubChem BioAssay (NCATS).

Experiment [1] concerns the target Rap guanine nucleotide exchange factor 3 (Homo sapiens) (UniProt O95398). The experiment is described as follows: Confirmatory qHTS for agonist of cAMP-regulated guanine nucleotide exchange factor 3 (EPAC1) (AID 1645881). Also: nearly all actives have a fitted effect of over 75% in size. Also: potency is read from the fitted curve at half-maximal effect.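 As to activation: EPAC1 catalysed release of BODIPY-GDP from Rap1B seen as fluorescence loss; 100% = effect of cAMP agonist control.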 For orientation: In qHTS, concentration-response curves come from the screen itself.
The target of experiment [2] is Rap guanine nucleotide exchange factor 4 (Homo sapiens) (UniProt Q8WZA2). Briefly: Confirmatory qHTS for agonist of cAMP-regulated guanine nucleotide exchange factor 4 (EPAC2) (AID 1645884).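 Also: nucleotide exchange releases bodipy-GDP from Rap1 and this lowers its fluorescence; % is scaled to controls: 0 for no effect and ±100 for the full control effect; nearly all actives have a fitted effect of over 65% in size.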
Chain of Rap guanine nucleotide exchange factor 4 (Homo sapiens) (Q8WZA2 whole entry, looked up): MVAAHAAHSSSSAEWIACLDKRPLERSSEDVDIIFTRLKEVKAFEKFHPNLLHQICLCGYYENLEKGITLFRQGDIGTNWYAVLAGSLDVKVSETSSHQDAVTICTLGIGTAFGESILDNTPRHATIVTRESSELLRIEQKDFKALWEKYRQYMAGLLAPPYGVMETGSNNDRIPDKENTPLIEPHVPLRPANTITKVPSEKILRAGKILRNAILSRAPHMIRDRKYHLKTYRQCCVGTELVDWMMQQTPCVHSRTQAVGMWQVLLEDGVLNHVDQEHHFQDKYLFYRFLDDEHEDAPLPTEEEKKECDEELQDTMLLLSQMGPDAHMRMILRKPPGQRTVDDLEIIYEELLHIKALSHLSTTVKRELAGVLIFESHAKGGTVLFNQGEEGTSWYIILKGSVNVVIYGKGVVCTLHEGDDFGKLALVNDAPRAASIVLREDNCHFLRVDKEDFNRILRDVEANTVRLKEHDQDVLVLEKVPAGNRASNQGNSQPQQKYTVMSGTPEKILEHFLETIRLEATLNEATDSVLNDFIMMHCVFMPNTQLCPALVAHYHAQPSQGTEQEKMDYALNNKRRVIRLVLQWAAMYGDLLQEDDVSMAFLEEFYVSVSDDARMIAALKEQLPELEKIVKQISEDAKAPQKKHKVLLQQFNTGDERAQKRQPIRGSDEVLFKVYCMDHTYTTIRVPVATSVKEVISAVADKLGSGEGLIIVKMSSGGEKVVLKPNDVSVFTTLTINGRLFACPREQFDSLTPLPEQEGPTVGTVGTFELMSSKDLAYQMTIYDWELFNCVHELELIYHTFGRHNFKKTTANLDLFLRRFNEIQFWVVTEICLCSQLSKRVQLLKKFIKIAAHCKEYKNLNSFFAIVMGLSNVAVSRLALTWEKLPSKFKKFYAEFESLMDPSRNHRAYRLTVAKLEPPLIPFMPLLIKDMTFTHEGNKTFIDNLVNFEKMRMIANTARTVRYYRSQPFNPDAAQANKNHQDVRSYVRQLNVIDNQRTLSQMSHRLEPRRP
Experiment [3] shares this target. Briefly: Confirmatory qHTS for antagonist of cAMP-regulated guanine nucleotide exchange factor 4 (EPAC2) (AID 1645885). Also: % is scaled to controls: 0 for no effect and ±100 for the full control effect; nearly all actives have a fitted effect of over 25% in size.
The target of experiment [4] is Rap guanine nucleotide exchange factor 3 (Homo sapiens) (UniProt O95398). The experiment is described as follows: Counterscreen qHTS for antagonist of cAMP-regulated guanine nucleotide exchange factor 3 (EPAC1) (AID 1645888). Also: % of control where 0% means no effect. In outline: (§1)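 Measured: fluorescence of BODIPY-GDP bound to Rap1B, which falls as exchange proceeds. Conditions include 50 uM competing GDP, 5 and 30 min reads, and a later cAMP challenge for antagonist detection.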
Chain of Rap guanine nucleotide exchange factor 3 (Homo sapiens) (O95398 whole entry, looked up): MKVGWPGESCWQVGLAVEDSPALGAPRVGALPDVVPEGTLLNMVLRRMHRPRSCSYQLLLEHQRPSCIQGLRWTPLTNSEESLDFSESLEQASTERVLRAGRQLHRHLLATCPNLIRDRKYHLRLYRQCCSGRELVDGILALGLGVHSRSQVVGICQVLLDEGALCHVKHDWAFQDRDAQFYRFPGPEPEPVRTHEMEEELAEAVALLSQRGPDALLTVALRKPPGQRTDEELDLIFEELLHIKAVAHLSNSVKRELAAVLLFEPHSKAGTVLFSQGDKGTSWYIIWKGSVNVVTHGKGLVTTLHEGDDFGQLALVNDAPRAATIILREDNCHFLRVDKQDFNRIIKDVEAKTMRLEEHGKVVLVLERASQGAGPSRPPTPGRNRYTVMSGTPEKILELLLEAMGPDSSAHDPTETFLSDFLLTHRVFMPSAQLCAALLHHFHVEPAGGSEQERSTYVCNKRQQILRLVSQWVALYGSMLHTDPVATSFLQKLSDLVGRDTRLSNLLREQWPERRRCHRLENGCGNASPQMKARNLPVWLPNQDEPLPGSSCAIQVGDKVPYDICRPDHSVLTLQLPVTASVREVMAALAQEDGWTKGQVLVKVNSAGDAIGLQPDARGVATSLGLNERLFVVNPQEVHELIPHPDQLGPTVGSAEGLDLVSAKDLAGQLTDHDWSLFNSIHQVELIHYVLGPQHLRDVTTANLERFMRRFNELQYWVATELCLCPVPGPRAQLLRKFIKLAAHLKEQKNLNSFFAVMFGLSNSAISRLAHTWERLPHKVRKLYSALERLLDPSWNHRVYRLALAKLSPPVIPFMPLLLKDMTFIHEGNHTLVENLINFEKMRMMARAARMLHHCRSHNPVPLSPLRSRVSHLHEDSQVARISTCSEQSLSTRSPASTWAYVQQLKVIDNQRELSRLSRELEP
In general terms: The purpose of a counterscreen is to sort out artefacts and off-target activity.

The target is the same in experiment [5]. Briefly: Counterscreen qHTS for agonist of cAMP-regulated guanine nucleotide exchange factor 3 (EPAC1) (AID 1645889). Also: nearly all actives have a fitted effect of over 40% in size. Also: potency is read from the fitted curve at half-maximal effect. As to activation: % of control where 0% means no effect. A digest of the protocol:
as §1

Experiment [6] deals with Cytochrome P450 1A2 (Homo sapiens) (UniProt P05177). The experiment is described as follows: p450-cyp1a2 (AID 410; calls by dose curve; also: potency is read from the fitted curve at half-maximal effect). In outline: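 Inhibition was calculated relative to 57 uM furafylline (full inhibition). The reaction used human CYP1A2 at 20nM with Luciferin-ME at its Km, 100uM, driven by an NADPH-regenerating system for 60 min at room temperature.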
Chain of Cytochrome P450 1A2 (Homo sapiens) (P05177 whole entry, looked up): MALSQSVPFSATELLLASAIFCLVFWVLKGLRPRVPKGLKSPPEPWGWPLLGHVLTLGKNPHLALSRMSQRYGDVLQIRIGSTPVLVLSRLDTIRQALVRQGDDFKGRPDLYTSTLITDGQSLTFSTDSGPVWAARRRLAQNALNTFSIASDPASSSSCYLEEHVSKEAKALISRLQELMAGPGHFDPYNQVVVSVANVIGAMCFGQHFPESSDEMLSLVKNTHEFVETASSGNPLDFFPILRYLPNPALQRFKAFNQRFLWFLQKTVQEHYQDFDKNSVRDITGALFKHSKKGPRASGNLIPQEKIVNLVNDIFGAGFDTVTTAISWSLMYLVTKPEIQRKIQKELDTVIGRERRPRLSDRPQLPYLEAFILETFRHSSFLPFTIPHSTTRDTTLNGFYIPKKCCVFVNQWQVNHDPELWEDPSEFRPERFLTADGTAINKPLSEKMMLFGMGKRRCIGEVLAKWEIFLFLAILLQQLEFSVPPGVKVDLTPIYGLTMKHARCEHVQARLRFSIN
Experiment [7] has as its target Glucocorticoid receptor (Homo sapiens) (UniProt P04150). The experiment is described as follows: GR-GFP Redistribution (AID 450;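 active = compounds whose dose series gives a full or clear partial fitted curve of increased nuclear translocation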; also: potency is read from the fitted curve at half-maximal effect). Particulars: U2OS GR-GFP nuclear translocation, laser cytometry, 2 h.
Experiment [8] shares this target. Briefly: GR-EFC Redistribution (AID 451; calls by dose curve; also: potency is read from the fitted curve at half-maximal effect). Particulars: CHO-K1 GR-EFC translocation, beta-gal luminescence, 2 h. A digest of the protocol: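 CHO-K1 cells stably expressing nuclear-localized β-gal enzyme acceptor and GR fused C-terminally to the enzyme donor fragment; ligand-driven nuclear translocation restores β-gal by complementation. Compounds titrated up to 46 uM final, 2 h at 37 °C; luminescence read.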

Experiment [9] addresses Mitogen-activated protein kinase 10 (Mus musculus) (UniProt Q61831). Briefly: JNK3 AlphaScreen Assay (AID 530; active = well fitted curve in either direction with a large enough effect, not every such curve was filed as active;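 also: kinase came from lysate of stimulated human HepG2 cells; signal reports phosphorylation of biotinylated GST-cJun 1-79 at Ser73 with 10 µM ATP; series mostly up to about 57 µM; % is scaled to controls: 0 for no effect and ±100 for the full control effect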). In outline: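 JNK3 came from HepG2 lysates pre-activated with IL-1beta and TNF-alpha and phosphorylated biotinylated GST-cJun (1-79) at 10 uM ATP, pH 7.6, room temperature. Compounds were titrated. AlphaScreen signal used anti-phospho-cJun (Ser73) antibody.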
(In general: In Alpha technology, singlet oxygen from a donor bead excites a nearby acceptor bead.)

In experiment [10] the target is 3',5'-cyclic-AMP phosphodiesterase 4B (Homo sapiens) (UniProt Q07343). The experiment is described as follows: qHTS Assay for Inhibitors of PDE-IV (AID 607; active = well fitted activation curve with a large enough effect in the main read-out, with a control signal flat, not every such curve was filed as active; also: % of control where 0% means no effect). A digest of the protocol:
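HEK293 ACTOne cells with CNG channel (1000/well), endogenous PDE4; membrane potential dye, compounds up to 22.9 uM final. Fluorescence Ex 535/Em 590; RO 20-1724 (100 uM final) as reference.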

Experiment [11] has as its target Cytochrome P450 2C9 (Homo sapiens) (UniProt P11712). The experiment is described as follows: qHTS Assay for Inhibitors and Substrates of Cytochrome P450 2C9 (AID 883). Also: potency is read from the fitted curve at half-maximal effect; nearly all actives have a fitted effect of over 60% in size. A digest of the protocol: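 A luminogenic readout tracked human CYP2C9 (10nM) converting deoxyluciferin (100uM, at KM) in 25mM KPO4 during 60 min at 37C with regenerated NADPH. Values normalized to 57uM sulphaphenazole as complete inhibition.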

Experiment [12] addresses Cytochrome P450 3A4 (Homo sapiens) (UniProt P08684). The experiment is described as follows: qHTS Assay for Inhibitors and Substrates of Cytochrome P450 3A4 (AID 884). Also: potency is read from the fitted curve at half-maximal effect; nearly all actives have a fitted effect of over 50% in size. A digest of the protocol:
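20 nM human CYP3A4 with 25 uM Luciferin-PPXE (at KM) in 200 mM KPO4, preincubated 10 min with compound; NADPH regeneration started a 60 min RT reaction. Luciferin detected by luminescence, normalized to 57 uM ketoconazole as full inhibition.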

For experiment [13] the target is unchanged. The experiment is described as follows: qHTS Assay for Activators of Cytochrome P450 3A4 (AID 885). Also: nearly all actives have a fitted effect of over 65% in size. A digest of the protocol:
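Human CYP3A4 (20 nM) with Luciferin-PPXE at 25 uM (its KM) in 200 mM KPO4; 10 min compound preincubation, then NADPH regeneration and 60 min reaction at RT. Luciferin read by luminescence; normalized to 57 uM ketoconazole full inhibition.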

In experiment [14] the target is Cytochrome P450 2D6 (Homo sapiens) (UniProt P10635). Briefly: qHTS Assay for Inhibitors and Substrates of Cytochrome P450 2D6 (AID 891). Also: potency is read from the fitted curve at half-maximal effect; nearly all actives have a fitted effect of over 60% in size. A digest of the protocol:
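Human CYP2D6 (5 nM) with 30 uM Luciferin-ME EGE (at Km) in 100 mM KPO4, compound preincubated 10 min, then NADPH regeneration system for 60 min at room temperature. Luciferin read by luminescence; normalized to 1.43 uM quinidine.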

The target of experiment [15] is Cytochrome P450 2C19 (Homo sapiens) (UniProt P33261). The experiment is described as follows: qHTS Assay for Inhibitors and Substrates of Cytochrome P450 2C19 (AID 899). Also: potency is read from the fitted curve at half-maximal effect; nearly all actives have a fitted effect of over 60% in size. A digest of the protocol:
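NADPH-dependent conversion of Luciferin-H EGE (10uM, at KM) by 5nM enzyme in 50mM KPO4, 60 min at 37C following 10 min compound preincubation. Stopped with luciferin detection buffer; luminescence read after 20 min.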

Experiment [16] is described as follows: qHTS for Inhibitors of the vitamin D receptor (VDR): Hit Validation using a Texas Red Assay (AID 602201). Also: potency is read from the fitted curve at half-maximal effect. A digest of the protocol:
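Fluorescence polarization (Ex 595/Em 615 nm) of Texas Red (7 nM) with 1.5 uM VDR-LBD and LG19078 (final concentrations). Compounds were incubated for 2 hours at room temperature.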

Chain of Glucocorticoid receptor (Homo sapiens) (P04150 whole entry, looked up, the tested form may be a part): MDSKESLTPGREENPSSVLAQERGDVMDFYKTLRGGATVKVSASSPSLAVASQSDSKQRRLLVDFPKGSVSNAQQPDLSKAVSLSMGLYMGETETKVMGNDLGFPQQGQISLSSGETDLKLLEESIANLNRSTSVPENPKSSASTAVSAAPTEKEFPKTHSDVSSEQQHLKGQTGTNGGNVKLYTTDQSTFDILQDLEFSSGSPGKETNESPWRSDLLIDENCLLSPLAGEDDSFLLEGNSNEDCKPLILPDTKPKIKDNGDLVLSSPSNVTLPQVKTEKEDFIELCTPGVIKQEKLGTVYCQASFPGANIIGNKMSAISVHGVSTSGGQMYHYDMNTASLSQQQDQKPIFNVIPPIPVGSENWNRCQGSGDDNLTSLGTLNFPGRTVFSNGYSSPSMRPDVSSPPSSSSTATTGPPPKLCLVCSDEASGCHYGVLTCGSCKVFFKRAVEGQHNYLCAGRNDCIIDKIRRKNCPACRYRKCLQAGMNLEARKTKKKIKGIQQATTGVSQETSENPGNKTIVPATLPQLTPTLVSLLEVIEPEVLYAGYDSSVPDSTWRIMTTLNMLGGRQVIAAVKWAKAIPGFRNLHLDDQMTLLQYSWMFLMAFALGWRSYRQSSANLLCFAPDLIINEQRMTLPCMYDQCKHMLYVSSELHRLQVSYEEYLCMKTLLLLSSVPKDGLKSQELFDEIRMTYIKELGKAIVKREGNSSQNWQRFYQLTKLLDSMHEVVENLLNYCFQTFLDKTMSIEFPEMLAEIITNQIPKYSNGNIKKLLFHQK
Chain of Cytochrome P450 3A4 (Homo sapiens) (P08684 whole entry, looked up): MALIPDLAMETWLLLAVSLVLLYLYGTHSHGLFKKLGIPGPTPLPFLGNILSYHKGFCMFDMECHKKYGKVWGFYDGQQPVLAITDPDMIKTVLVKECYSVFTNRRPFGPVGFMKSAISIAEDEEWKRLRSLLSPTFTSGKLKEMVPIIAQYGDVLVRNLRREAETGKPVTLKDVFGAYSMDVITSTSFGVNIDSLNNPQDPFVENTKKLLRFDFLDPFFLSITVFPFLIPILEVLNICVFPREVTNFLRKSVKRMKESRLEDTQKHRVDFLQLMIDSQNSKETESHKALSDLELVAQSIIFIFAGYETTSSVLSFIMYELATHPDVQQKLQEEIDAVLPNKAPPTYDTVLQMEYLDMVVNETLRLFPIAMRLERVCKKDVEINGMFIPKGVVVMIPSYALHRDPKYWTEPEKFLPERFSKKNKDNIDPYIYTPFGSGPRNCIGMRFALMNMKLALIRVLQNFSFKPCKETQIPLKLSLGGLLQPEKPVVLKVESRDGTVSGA
Chain of Cytochrome P450 2D6 (Homo sapiens) (P10635 whole entry, looked up): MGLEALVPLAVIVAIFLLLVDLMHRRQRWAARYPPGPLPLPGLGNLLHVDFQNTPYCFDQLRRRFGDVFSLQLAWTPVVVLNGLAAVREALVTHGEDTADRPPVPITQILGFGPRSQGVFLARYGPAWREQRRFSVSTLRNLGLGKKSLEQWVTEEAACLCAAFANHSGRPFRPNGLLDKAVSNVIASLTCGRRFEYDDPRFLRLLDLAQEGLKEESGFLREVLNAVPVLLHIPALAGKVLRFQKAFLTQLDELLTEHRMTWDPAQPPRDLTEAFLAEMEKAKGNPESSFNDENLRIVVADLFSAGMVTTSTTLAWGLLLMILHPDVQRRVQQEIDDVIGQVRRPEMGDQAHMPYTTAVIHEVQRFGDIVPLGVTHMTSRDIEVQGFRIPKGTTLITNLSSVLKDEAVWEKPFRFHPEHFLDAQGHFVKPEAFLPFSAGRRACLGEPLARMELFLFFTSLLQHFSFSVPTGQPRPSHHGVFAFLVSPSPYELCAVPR
Chain of Cytochrome P450 2C9 (Homo sapiens) (P11712 whole entry, looked up): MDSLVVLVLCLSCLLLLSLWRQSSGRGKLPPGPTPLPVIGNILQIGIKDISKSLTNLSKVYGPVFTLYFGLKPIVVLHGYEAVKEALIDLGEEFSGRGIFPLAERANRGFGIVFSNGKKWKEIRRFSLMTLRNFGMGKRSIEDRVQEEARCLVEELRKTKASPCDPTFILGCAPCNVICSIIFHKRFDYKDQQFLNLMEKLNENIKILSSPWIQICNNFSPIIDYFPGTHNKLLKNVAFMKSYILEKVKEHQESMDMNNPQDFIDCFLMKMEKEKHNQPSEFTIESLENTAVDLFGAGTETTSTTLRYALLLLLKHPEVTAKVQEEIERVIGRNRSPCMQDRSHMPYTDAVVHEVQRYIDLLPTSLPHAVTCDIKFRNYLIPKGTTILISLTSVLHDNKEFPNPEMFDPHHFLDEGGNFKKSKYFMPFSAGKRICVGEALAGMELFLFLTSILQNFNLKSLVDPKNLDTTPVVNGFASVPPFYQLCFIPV

As to `CCOc1ccc(NC(=O)CN(C)S(=O)(=O)c2ccc(-c3ccc(=O)[nH]n3)s2)cc1`, the Potency in experiment [1] was 100 µM (active). The Potency result in experiment [2], in [3], in experiment [4] and in experiment [5] was “inactive” each time.
Consider `CSc1ccccc1NC(=O)CN1c2ccccc2CC1C` (stereo unspecified), for which the Potency entry in experiment [1] and in [3] was “inactive” throughout. Moreover, the activation in experiment [2] was 8.71% [at 17.1 µM, percent relative to cAMP agonist control]; in experiment [5], 44.6% [at 30.8 µM]. Further, the activity change, negative = inhibition in experiment [4] is -0.569% [at 30.8 µM].
`O=C1C=C(NCCc2cc(Br)c(O)c(Br)c2)C(=O)c2ncccc21`: the Potency is 3.16 µM (active) in [6]; greater than 46 µM in experiment [7]; greater than 9.22 µM in experiment [8]; 1.58 µM (active) in experiment [11]; 3.16 µM (active) in experiment [12]; 1.58 µM (active) in experiment [14]. The Potency in experiment [15] is 0.501 µM (active). The results for the activity change, negative = inhibition in experiment [9] and in experiment [4] were 0.257% [at 11.4 µM] and -20.2% [at 30.8 µM], respectively. Also, the Potency entry in [10], in [1] and in experiment [3] was “inactive” throughout. In [13], the activity change, positive = activation was -62.8% [at 11.4 µM]. For the same compound, the activation is 5.19% [at 17.1 µM, percent relative to cAMP agonist control] in experiment [2] and 14.9% [at 30.8 µM] in [5].
Take `COc1ccccc1NC(=O)CSc1sc2c(O)cc(=O)[nH]c2c1C#N`: the Potency entry in experiment [1] and in [3] was “inactive” each time. In addition, the activation in experiment [2] was 3.66% [at 17.1 µM, percent relative to cAMP agonist control]; in [5] it was 12.5% [at 30.8 µM]. Further, the activity change, negative = inhibition in experiment [4] was 0.384% [at 30.8 µM].
Turning to `CC(C)(C)NC(=O)C(c1ccc(C#N)cc1)n1c(=O)c(-c2ccco2)nc2ccccc21` (stereo unspecified), the Potency entry in experiment [1], in [2], in [3], in [4] and in experiment [5] was “inactive” each time.
With `COc1ccc(S(=O)(=O)Nc2cc(SCC(=O)O)c(O)c3ccccc23)cc1`, the Potency in experiment [16] was 3.55 µM (active); in experiment [5], 56.2 µM (active). In addition, the Potency entry in [1], in experiment [2], in experiment [3] and in [4] was “inactive” each time.
Regarding `O=C(CCn1cnc2onc(-c3ccc(F)cc3)c2c1=O)Nc1ccc(F)c(Cl)c1`, the Potency entry in experiment [1], in experiment [2], in experiment [3], in [4] and in experiment [5] was “inactive” each time.
As for `O=C(NCc1ccco1)c1c2c(nc3ccccc13)CCC2`, the Potency result in experiment [1] and in experiment [3] was “inactive” each time. Besides, the activation in experiment [2] is 6.94% [at 17.1 µM, percent relative to cAMP agonist control]; in [5], 26.4% [at 30.8 µM]. Also, in experiment [4], the activity change, negative = inhibition is -4.49% [at 30.8 µM].
